Results filed as inconclusive are left out. Activity calls are given as the source filed them. Unless noted, the call rests on the fitted dose curve; in most records, active means well fitted curve in the direction sought with a large enough effect; inconclusive means small, poorly fitted or top-dose-only effect, or another doubt; inactive means no such curve, though single readings can be large; an effect the other way counts as inactive or inconclusive.
Legend:
[1] = AP1 Signaling Pathway (AID 357; active means well fitted curve in either direction with a large enough effect, not every such curve was filed as active;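 further: ME-180 reporter cells stimulated with EGF at its EC50 level; on the % scale 0 is the no-effect control and ±100 the full control effect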)
Method in brief: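 AP-1-bla ME-180 cells, Opti-MEM + 0.5% dialyzed FBS, plated overnight 37 °C. Cpd titration + EC50 EGF, 5 h 37 °C. CCF4 2.5 h RT; ex 405, em 460/530 ratio → %activity, AC50.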

[2] = Stat Signaling Pathway (AID 446; active means well fitted curve in either direction with a large enough effect, not every such curve was filed as active;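 further: ME-180 cervical cancer cells given 40 pM IL-6 alongside compound; SIE-controlled beta-lactamase reporter measured as 460/530 nm FRET emission ratio; on the % scale 0 is the no-effect control and ±100 the full control effect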)
Method in brief: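 ME-180 cells carrying a SIE-driven beta-lactamase reporter are stimulated with 40 pM IL-6 for 5 h at 37C in the presence of compound. The 460/530 nm FRET substrate ratio is read after 2.5 h at RT. Data are normalised to 300 pM IL-6 and to 125 nM JAK inhibitor controls.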

[3] = molecular target: Glucocorticoid receptor (Homo sapiens) (UniProt P04150); test: GR-GFP Redistribution (AID 450;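 active means compounds whose dose series gives a full or clear partial fitted curve of increased nuclear translocation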; further: potency means the concentration at half of the fitted maximal effect); conditions: U2OS GR-GFP nuclear translocation, laser cytometry, 2 h
[4] = molecular target: Glucocorticoid receptor (Homo sapiens) (UniProt P04150); test: GR-EFC Redistribution (AID 451; calls by dose curve; further: potency means the concentration at half of the fitted maximal effect); conditions: CHO-K1 GR-EFC translocation, beta-gal luminescence, 2 h
Method in brief: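 CHO-K1 cells expressing nuclear EA and GR-ED fragments of b-gal; compounds titrated up to 46 uM final, 2 h at 37 C. GR nuclear translocation read as complemented b-gal luminescence after 1 h RT detection.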

[5] = molecular target: Mitogen-activated protein kinase 10 (Mus musculus) (UniProt Q61831); test: JNK3 AlphaScreen Assay (AID 530; active means well fitted curve in either direction with a large enough effect, not every such curve was filed as active;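 further: kinase came from lysate of stimulated human HepG2 cells; signal reports phosphorylation of biotinylated GST-cJun 1-79 at Ser73 with 10 µM ATP; on the % scale 0 is the no-effect control and ±100 the full control effect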)
Method in brief: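 Pre-activated (IL-1β/TNFα) JNK3 in HepG2 lysates phosphorylates biotin-GST-cJun(1-79), 10 uM ATP; anti-phospho-cJun(Ser73) AlphaScreen read at room temperature, pH 7.6 Tris buffer. Compounds pre-incubated 15 min as titrations.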

[6] = molecular target: 3',5'-cyclic-AMP phosphodiesterase 4B (Homo sapiens) (UniProt Q07343); test: qHTS Assay for Inhibitors of PDE-IV (AID 607; active means well fitted activation curve with a large enough effect in the main read-out, with a control signal flat, not every such curve was filed as active; further: % of control where 0% means no effect)
Method in brief: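 HEK293 ACTOne cells with CNG channel (1000/well), endogenous PDE4; membrane potential dye, compounds up to 22.9 uM final. Fluorescence Ex 535/Em 590; RO 20-1724 (100 uM final) as reference.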

[7] = qHTS Assay for Lipid Storage Modulators (AID 1519; calls by dose curve); conditions: Drosophila S3 cells, BODIPY lipid droplet/cell ratio, laser cytometry, cells loaded with oleic acid
Method in brief: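 Cells seeded at 5,000 per well were treated with compounds over a concentration series and loaded with oleic acid (400 uM, as added). Lipid droplet fluorescence (488 nm excitation, 500-530 nm channel) was read by laser-scanning cytometry and normalized to 20 uM Triacsin C.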

[8] = S16 Schwann cell viability assay (CellTiter-Glo assay) (AID 624031);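 further: native untransfected S16 rat Schwann cells; plate controls were DMSO-treated cells for no effect and cell-free wells for full effect; nearly all actives have a fitted effect of over 70% in size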
Method in brief: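 Counter-screen for cytotoxicity: parental S16 rat Schwann cells lacking the PMP22 reporters, treated 24 h with compound, viability from cellular ATP by CellTiter-Glo luminescence, normalized to DMSO (0%) and no-cell wells.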

[9] = qHTS profiling for inhibitors of Plasmodium falciparum proliferation (AID 504749); further: nearly all actives have a fitted effect of over 60% in size; further: potency means the concentration at half of the fitted maximal effect;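 on activity, negative = inhibition: 0% = DMSO vehicle and full inhibition = artemisinin control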; conditions: P. falciparum in erythrocytes, SYBR Green DNA, 72 h, at 12.8 µM (top of the series)
Method in brief: (§1)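 P. falciparum-infected erythrocytes (0.3% parasitemia, 2.5% hematocrit) incubated with compound 72 h at 37 C, 5% CO2. Parasite DNA detected by SYBR Green after lysis, overnight at room temperature; normalised to 0.29 uM artemisinin and DMSO.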

[10] = test system: AS120; test: as above; conditions: P. falciparum in erythrocytes, SYBR Green DNA, 72 h; series mostly up to 12.8 µM
Method in brief: as §1

[11] = test system: C2A; test: as above; conditions: P. falciparum in erythrocytes, SYBR Green DNA, 72 h; series mostly up to 12.8 µM
Method in brief: as §1

[12] = test system: CP237; test: as above; conditions: P. falciparum in erythrocytes, SYBR Green DNA, 72 h; series mostly up to 12.8 µM
Method in brief: as §1

[13] = test system: CP238; test: as above; conditions: P. falciparum in erythrocytes, SYBR Green DNA, 72 h; series mostly up to 12.8 µM
Method in brief: as §1

[14] = test system: CP252; test: as above; conditions: P. falciparum in erythrocytes, SYBR Green DNA, 72 h; series mostly up to 12.8 µM
Method in brief: as §1

[15] = test system: FAB9; test: as above; conditions: P. falciparum in erythrocytes, SYBR Green DNA, 72 h; series mostly up to 12.8 µM
Method in brief: as §1

[16] = test system: HB3; test: as above; conditions: P. falciparum in erythrocytes, SYBR Green DNA, 72 h; series mostly up to 12.8 µM
Method in brief: as §1

[17] = test system: JCK; test: as above; conditions: P. falciparum in erythrocytes, SYBR Green DNA, 72 h; series mostly up to 12.8 µM
Method in brief: as §1

[18] = test system: PAD; test: as above; conditions: P. falciparum in erythrocytes, SYBR Green DNA, 72 h; series mostly up to 12.8 µM
Method in brief: as §1

[19] = molecular target: Ubiquitin carboxyl-terminal hydrolase 1 (Homo sapiens) (UniProt O94782); test: Inhibitors of USP1/UAF1: Pilot qHTS (AID 504865);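 further: rhodamine fluorescence freed from ubiquitin-rhodamine substrate followed over time; top concentration of the series differs between compounds; on the % scale 0 is the no-effect control and ±100 the full control effect; nearly all actives have a fitted effect of over 35% in size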
Method in brief: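 Kinetic fluorescence assay: 1nM USP1/UAF1, 15 min compound preincubation, then 150nM Ub-Rho; 480/540 nm.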

[20] = NFAT Signaling Pathway (AID 444; active means well fitted curve in either direction with a large enough effect, not every such curve was filed as active;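 further: carbachol stimulus at about its EC50 of 1 µM final; on the % scale 0 is the no-effect control and ±100 the full control effect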); conditions: Jurkat NFAT-bla M1, carbachol, beta-lactamase ratio, 5 h; at 17.2 µM (top of the series) unless noted
Method in brief: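 Jurkat cells with NFAT-driven β-lactamase reporter and co-expressed M1 receptor, stimulated with carbachol (final 1 uM, ~EC50), compound titration, 5 h at 37 °C. CCF4 loaded 1 h at RT; 460/530 nm ratio gave %activity and AC50.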

[21] = measured here: cell count channel max response
[22] = measured here: lipid channel max response

Sequence of Ubiquitin carboxyl-terminal hydrolase 1 (Homo sapiens) (O94782 whole entry, looked up): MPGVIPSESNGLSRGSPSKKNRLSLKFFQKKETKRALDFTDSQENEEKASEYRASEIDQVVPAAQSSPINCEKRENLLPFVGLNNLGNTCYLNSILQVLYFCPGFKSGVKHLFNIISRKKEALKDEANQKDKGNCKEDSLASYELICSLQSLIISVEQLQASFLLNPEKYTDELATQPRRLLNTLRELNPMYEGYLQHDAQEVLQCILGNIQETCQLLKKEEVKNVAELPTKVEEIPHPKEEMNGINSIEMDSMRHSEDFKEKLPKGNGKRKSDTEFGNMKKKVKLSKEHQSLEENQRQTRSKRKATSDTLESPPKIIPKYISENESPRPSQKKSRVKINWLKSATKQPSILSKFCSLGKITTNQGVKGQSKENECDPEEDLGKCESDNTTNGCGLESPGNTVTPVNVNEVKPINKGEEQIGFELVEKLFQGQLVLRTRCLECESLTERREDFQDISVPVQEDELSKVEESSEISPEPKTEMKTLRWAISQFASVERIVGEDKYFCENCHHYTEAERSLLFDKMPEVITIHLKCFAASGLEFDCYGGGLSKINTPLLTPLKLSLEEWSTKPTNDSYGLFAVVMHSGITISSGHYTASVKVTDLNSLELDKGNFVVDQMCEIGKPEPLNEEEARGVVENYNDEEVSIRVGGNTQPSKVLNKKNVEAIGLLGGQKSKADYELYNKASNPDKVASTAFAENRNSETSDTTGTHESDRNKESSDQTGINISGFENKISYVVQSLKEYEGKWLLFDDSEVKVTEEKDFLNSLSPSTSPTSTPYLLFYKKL
Sequence of Glucocorticoid receptor (Homo sapiens) (P04150 whole entry, looked up, the tested form may be a part): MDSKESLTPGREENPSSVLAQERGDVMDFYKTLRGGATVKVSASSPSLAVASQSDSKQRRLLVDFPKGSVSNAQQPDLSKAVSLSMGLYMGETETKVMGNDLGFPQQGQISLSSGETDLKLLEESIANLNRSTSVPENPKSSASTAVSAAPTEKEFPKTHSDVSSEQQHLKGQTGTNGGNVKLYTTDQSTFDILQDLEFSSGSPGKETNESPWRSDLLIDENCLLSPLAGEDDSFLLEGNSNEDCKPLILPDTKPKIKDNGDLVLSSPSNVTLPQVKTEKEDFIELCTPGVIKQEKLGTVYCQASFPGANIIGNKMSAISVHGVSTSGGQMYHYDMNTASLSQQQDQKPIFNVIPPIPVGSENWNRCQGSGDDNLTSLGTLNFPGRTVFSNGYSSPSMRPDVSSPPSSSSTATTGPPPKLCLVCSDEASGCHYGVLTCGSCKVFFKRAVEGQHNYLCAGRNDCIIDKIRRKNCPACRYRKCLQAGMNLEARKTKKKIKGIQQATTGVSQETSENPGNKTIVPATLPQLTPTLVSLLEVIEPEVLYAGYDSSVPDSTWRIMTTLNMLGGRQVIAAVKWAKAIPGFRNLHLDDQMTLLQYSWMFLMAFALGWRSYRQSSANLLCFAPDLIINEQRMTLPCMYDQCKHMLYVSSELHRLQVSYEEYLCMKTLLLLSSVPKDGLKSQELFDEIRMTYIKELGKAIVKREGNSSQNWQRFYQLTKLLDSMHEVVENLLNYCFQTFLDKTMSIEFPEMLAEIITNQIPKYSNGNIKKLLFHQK
Sequence of 3',5'-cyclic-AMP phosphodiesterase 4B (Homo sapiens) (Q07343 whole entry, looked up): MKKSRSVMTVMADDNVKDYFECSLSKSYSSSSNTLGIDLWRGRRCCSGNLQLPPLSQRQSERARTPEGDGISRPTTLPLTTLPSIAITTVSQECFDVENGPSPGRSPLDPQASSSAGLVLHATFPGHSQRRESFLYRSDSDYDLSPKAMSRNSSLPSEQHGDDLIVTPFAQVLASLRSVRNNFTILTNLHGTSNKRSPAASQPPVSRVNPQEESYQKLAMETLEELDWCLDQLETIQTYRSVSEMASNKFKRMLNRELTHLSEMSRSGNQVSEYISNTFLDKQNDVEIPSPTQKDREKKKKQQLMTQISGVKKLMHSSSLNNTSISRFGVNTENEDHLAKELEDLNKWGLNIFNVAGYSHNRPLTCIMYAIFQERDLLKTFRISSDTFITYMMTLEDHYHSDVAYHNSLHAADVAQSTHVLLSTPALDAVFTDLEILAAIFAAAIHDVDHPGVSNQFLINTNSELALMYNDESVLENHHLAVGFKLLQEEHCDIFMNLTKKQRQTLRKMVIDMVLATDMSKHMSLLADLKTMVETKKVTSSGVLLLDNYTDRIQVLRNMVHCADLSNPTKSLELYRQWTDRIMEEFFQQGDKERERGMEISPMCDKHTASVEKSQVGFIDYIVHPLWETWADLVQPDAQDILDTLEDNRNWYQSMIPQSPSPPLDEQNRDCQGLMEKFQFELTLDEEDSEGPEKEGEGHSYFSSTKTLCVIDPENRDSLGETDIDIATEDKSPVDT

C#C[C@]1(O)CC[C@@H]2[C@H]3CCC4=CCCC[C@@H]4[C@@H]3CC[C@@]21C
-7.9%: max response [7, 21]
-10.1%: max response [7, 22]
inactive: outcome [1] | outcome [2] | Potency [3] > 20.6 µM | Potency [4] > 20.6 µM | Potency [5] | outcome [6] | activity change, negative = inhibition ([7]; at 25.7 µM (top of the series)) -4.16% | outcome [8] | activity, negative = inhibition ([9]; parasite line A) 11.7% | activity, negative = inhibition ([9]; parasite line B) 0.61% | Potency [10] | Potency [11] | Potency [12] | Potency [13] | Potency [14] | Potency [15] | Potency [16] | Potency [17] | Potency [18]

O=C(N[C@@H](CO)[C@@H](O)c1ccc([N+](=O)[O-])cc1)C(Cl)Cl
11.1%: max response [7, 21]
8.81%: max response [7, 22]
inactive: outcome [1] | outcome [2] | Potency [5] | outcome [6] | activity change, negative = inhibition ([7]; at 25.7 µM (top of the series)) -1.53% | Potency [19]

CCN(CC)CCOC(=O)[C@@H](Cc1cccc2ccccc12)C[C@@H]1CCCO1
-1.15%: max response [7, 21]
inactive: outcome [1] | outcome [2] | Potency [5] | outcome [6] | activity change, negative = inhibition ([7]; at 25.7 µM (top of the series)) -5.4% | Potency [19] | outcome [8] | activity, negative = inhibition ([9]; parasite line A) 5.1% | activity, negative = inhibition ([9]; parasite line B) 10% | Potency [10] | Potency [11] | Potency [12] | Potency [13] | Potency [14] | Potency [15] | Potency [16] | Potency [17] | Potency [18]
-7.84%: max response [7, 22]

C[C@@H](C(=O)O)c1ccc(N2Cc3ccccc3C2=O)cc1
inactive: outcome [1] | outcome [2] | Potency [3] > 20.6 µM | Potency [4] > 20.6 µM | Potency [5] | outcome [6] | activity change, negative = inhibition ([7]; at 25.7 µM (top of the series)) -0.476% | Potency [19]
-8.47%: max response [7, 21]
-10.4%: max response [7, 22]

C=CCO[C@@H](Cn1ccnc1)c1ccc(Cl)cc1Cl
inactive: outcome [1] | outcome [2] | Potency [3] > 20.6 µM | Potency [4] > 20.6 µM | Potency [5] | outcome [6] | activity change, negative = inhibition ([7]; at 25.7 µM (top of the series)) -0.8%
-7.51%: max response [7, 22]
-10.1%: max response [7, 21]

CO[C@@H]1C=CO[C@]2(C)Oc3c(C)c(O)c4c(O)c(c(C=NN5CCN(C)CC5)c(O)c4c3C2=O)NC(=O)C(C)=CC=C[C@H](C)[C@H](O)[C@H](C)[C@H](O)[C@H](C)[C@H](OC(C)=O)[C@H]1C
-4.36%: max response [7, 21]
inactive: outcome [1] | activity change, negative = inhibition [20] -8.69% | outcome [2] | Potency [5] | outcome [6] | activity change, negative = inhibition ([7]; at 25.7 µM (top of the series)) -0.87%
-4.23%: max response [7, 22]

CC#C[C@@]1(O)CC[C@H]2[C@@H]3CCC4=CC(=O)CCC4=C3[C@H](c3ccc(N(C)C)cc3)C[C@]21C
-7.59%: max response [7, 21]
inactive: outcome [1] | activity change, negative = inhibition [20] 15.9% | outcome [2] | outcome [6] | activity change, negative = inhibition ([7]; at 25.7 µM (top of the series)) 0.174%
-5.96%: max response [7, 22]

CCN1CCC[C@@H](OC(=O)C(c2ccccc2)c2ccccc2)C1
-3.56%: max response [7, 21]
active: Potency [12] 1.78 µM
inactive: outcome [1] | outcome [2] | Potency [3] > 20.6 µM | Potency [4] > 20.6 µM | Potency [5] | activity change, negative = inhibition ([7]; at 25.7 µM (top of the series)) -6.3% | outcome [8] | activity, negative = inhibition ([9]; parasite line A) 0.857% | activity, negative = inhibition ([9]; parasite line B) -1.3% | Potency [10] | Potency [11] | Potency [13] | Potency [15] | Potency [16] | Potency [17]
-10.4%: max response [7, 22]

CC1(C)S[C@@H]2[C@H](NC(=O)COc3ccccc3)C(=O)N2[C@H]1C(=O)O (tested in a mixture with another compound)
-7.85%: max response [7, 21]
-7.74%: max response [7, 22]
inactive: outcome [1] | outcome [2] | Potency [4] > 20.6 µM | Potency [5] | outcome [6] | activity change, negative = inhibition ([7]; at 25.7 µM (top of the series)) 1.44% | Potency [19]

Nc1nc(=S)c2ncn([C@H]3O[C@@H](CO)[C@@H](O)[C@@H]3O)c2[nH]1
2.2%: max response [7, 21]
-3.95%: max response [7, 22]
inactive: outcome [1] | outcome [2] | Potency [3] > 20.6 µM | Potency [4] > 20.6 µM | Potency [5] | outcome [6] | activity change, negative = inhibition ([7]; at 25.7 µM (top of the series)) -1.4%

CS(=O)(=O)Nc1cccc(-c2nc(Nc3ccccc3)c3ccccc3n2)c1
-5.28%: max response [7, 21]
inactive: outcome [1] | Potency [3] > 46 µM | Potency [4] > 46 µM | Potency [5] | activity change, negative = inhibition ([7]; at 57.5 µM (top of the series)) 7.97%
2.43%: max response [7, 22]

C[C@@H](CNC1CCCCC1)OC(=O)c1ccccc1
active: Potency [12] 3.16 µM | Potency [16] 3.98 µM | Potency [18] 3.16 µM
inactive: outcome [1] | outcome [2] | Potency [3] > 20.6 µM | Potency [4] > 20.6 µM | Potency [5] | outcome [6] | activity change, negative = inhibition ([7]; at 25.7 µM (top of the series)) -3.84% | Potency [19] | outcome [8] | Potency [11] | Potency [14]
-19.5%: max response [7, 22]
-16.8%: max response [7, 21]

Nc1ncnc2c1ncn2[C@@H]1O[C@H](COP(=O)(O)O)[C@@H](O)[C@@H]1O
-10.8%: max response [7, 22]
-10.2%: max response [7, 21]
inactive: activity change, negative = inhibition [20] -4.61% | Potency [3] > 20.6 µM | Potency [4] > 20.6 µM | Potency [5] | outcome [6] | activity change, negative = inhibition ([7]; at 25.7 µM (top of the series)) -0.35% | Potency [19]

Cc1ccnc(N)c1
inactive: Potency [3] > 46 µM | Potency [4] > 46 µM | activity change, negative = inhibition ([7]; at 57.5 µM (top of the series)) -1.11% | Potency [19]
-7.5%: max response [7, 21]
-8.73%: max response [7, 22]

Clc1ccc(CC[C@H](Cn2ccnc2)Sc2c(Cl)cccc2Cl)cc1
active: Potency [10] 2.24 µM | Potency [16] 3.55 µM | Potency [18] 3.55 µM
-6.78%: max response [7, 22]
inactive: outcome [2] | Potency [3] > 20.6 µM | Potency [4] > 20.6 µM | Potency [5] | activity change, negative = inhibition ([7]; at 25.7 µM (top of the series)) 3.47% | outcome [8]
-3.86%: max response [7, 21]
